# Test results: PubChem BioAssay
# The source made the active and inactive calls.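 How the source made its calls, unless noted: active means inhibition at or above 50% at 10 µM; inactive means inhibition below 50%.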 Where a SMILES comes first, the peptide text is derived from it. [ ]: non-standard residue; d: D form. The star is where a group is joined. ξ: configuration not given here. Cbz = O=C(OCc1ccccc1)*; ξK = NCCCCC(N)C(=O)O
# How the values were obtained:
# [1] = inhibitors of TNFa-induced NFkB p65 translocation, primary screen, imaging, HUVEC, MLSMR starter and 10KST1 sets (AID 438;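 active means inhibition above 20% together with a positive visual image hit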;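 further: compound added about 3h40 before a 20 min TNFalpha stimulation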;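 on inhibition: signal is the nuclear over cytoplasmic p65 intensity ratio per well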); conditions: HUVEC TNFa-induced p65 nuclear translocation; cell count: measured here: nuclei count (cytotoxicity indicator), at 2.08 µM; inhibition: at 2 µM, stronger effect = higher value, 0% TNFa-plus-vehicle, 100% no-TNFa wells
# [2] = reduction of polyQ htt aggregates in cells – imaging, exon1htt(103Q)mCFP cells, high-content imaging, primary screen (AID 483;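 active means visual image review flags a hit and inhibition of aggregation exceeds 20%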;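 further: compound exposure lasted 3 days before fixation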;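 on nuclei count: percent of the per-plate median nuclei count of sample wells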); conditions: exon1htt(103Q)mCFP cell line, aggregate imaging, at 2 µM; inhibition of aggregation: stronger effect = higher value; nuclei count: measured here: cell count, toxicity
# [3] = endothelial E-selectin expression blockers – imaging, HUVEC, immunofluorescence, MLSMR starter and 10KST1 sets, primary screen (AID 487;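 active means visually confirmed hit in the image check and inhibition above 20%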;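 on inhibition: signal is fraction of cell area covered by stained E-selectin grains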;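 on nuclei count: 100% = median nuclei count of all wells on the same plate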); conditions: HUVEC TNFalpha-induced E-selectin immunofluorescence imaging, at 2 µM; inhibition: stronger effect = higher value; nuclei count: measured here: cell number, toxicity
# [4] = molecular target: Voltage-gated potassium channel subunit beta-2 (Rattus norvegicus) (UniProt P62483); experiment: inhibitors of rat Kvbeta2 reductase activity – biochemical, NADPH fluorescence, primary screen (AID 622;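 active means fluorescence slope higher than the sample average by over 3 SD, cut at about -0.22 in these data, passing the limit was not always enough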;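 further: slope of raw intensity against log time taken from 70 to 1610 s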); conditions: recombinant KvBeta, 4-cyanobenzaldehyde reduction, at 10 µM, stronger effect = higher value
# [5] = molecular target: Voltage-gated potassium channel subunit beta-2 (Rattus norvegicus) (UniProt P62483); experiment: enhancers of rat Kvbeta2 NADPH turnover – biochemical, NADPH fluorescence, primary screen (AID 623;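 active means NADPH fluorescence slope more negative than the mean of all samples by about 3 SD, 99.7% confidence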;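 further: fluorescence intensity change per second fitted from 20 to 320 s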); conditions: Recombinant KvBeta, NADPH fluorescence decrease slope, 10 min; at 10 µM; stronger effect = lower value
# [6] = molecular target: Alpha-2C adrenergic receptor (Homo sapiens) (UniProt P18825); experiment: compounds altering alpha2C-coupled GIRK flux – cell-based, HEK293 alpha2C/GIRK1/2, thallium flux, primary screen (AID 624;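 active means fluorescence slope after compound addition differing from the mean of all screened samples at 99.7% confidence, in either direction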;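 further: slope of fluorescence ratio to pre-addition baseline per second over 15 to 24 s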); conditions: thallium flux BTC fluorescence, at 10 µM, actives lie on both sides
# [7] = blockers of RIG-like receptor reporter activation – cell-based, Sendai virus stimulus, luciferase, 10K MLSCN set, TLR/RLR signaling modifier project, primary screen (AID 602276); conditions: HEK293 RL24 IRF3 luciferase reporter, at 10 µM, stronger effect = higher value;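 further: firefly luciferase from ISG56 promoter only with Renilla not read in this screen; 0% = Sendai virus plus DMSO and 100% = medium plus DMSO without virus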
# [8] = TLR3 IRF3 reporter activation blockers – cell-based, poly I:C stimulus, luciferase, 10K MLSCN set, primary screen (AID 602277;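 active means inhibition of the reporter signal at or above 50%; inactive means inhibition below 50%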); conditions: HEK293-TLR3 RL24 IRF3 luciferase reporter, at 10 µM, stronger effect = higher value
# Sequence of Alpha-2C adrenergic receptor (Homo sapiens) (P18825 whole entry, looked up): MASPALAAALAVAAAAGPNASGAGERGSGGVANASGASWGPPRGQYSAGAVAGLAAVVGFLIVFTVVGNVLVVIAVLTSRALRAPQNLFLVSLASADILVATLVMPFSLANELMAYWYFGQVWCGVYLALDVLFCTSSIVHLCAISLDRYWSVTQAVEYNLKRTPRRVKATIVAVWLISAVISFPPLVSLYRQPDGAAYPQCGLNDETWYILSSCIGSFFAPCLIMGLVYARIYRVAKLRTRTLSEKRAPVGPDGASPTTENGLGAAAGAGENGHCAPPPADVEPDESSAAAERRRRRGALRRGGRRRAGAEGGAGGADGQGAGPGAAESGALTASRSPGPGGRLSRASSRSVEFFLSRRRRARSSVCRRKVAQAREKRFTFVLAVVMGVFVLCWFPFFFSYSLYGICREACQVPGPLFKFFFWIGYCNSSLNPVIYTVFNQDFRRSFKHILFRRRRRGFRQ
# Sequence of Voltage-gated potassium channel subunit beta-2 (Rattus norvegicus) (P62483 whole entry, looked up): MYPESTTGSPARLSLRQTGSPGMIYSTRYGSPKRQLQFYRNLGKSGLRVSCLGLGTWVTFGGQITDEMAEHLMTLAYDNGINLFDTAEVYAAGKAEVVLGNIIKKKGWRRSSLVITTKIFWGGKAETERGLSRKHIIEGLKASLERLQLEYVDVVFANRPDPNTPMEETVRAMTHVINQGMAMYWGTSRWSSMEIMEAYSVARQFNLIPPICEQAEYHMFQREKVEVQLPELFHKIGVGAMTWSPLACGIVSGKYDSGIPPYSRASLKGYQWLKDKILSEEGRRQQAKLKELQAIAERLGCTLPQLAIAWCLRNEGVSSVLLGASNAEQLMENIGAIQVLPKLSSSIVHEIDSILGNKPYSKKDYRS
Compound,cell count [1],inhibition [1],inhibition of aggregation [2],nuclei count [2],inhibition [3],nuclei count [3],fluorescence slope [4],NADPH fluorescence slope [5],slope [6],inhibition [7],inhibition [8]
CN(C)c1ccc(C(=O)Nc2nnc(-c3ccc(Cl)cc3)o2)cc1,671,1.3% (inactive),-15.9% (inactive),109%,-46.6% (inactive),113%,-0.409 (inactive),-6.1e-05 (inactive),0.00542 (inactive),13% (inactive),29.7% (inactive)
CC(=O)NC(CCS(C)(=O)=O)C(=O)Nc1cccc(C)c1 (configuration not stated),600,8.7% (inactive),2.5% (inactive),110%,21.6% (inactive),95.7%,-0.579 (inactive),1.1e-05 (inactive),0.00598 (inactive),-14.8% (inactive),-1.13% (inactive)
CCCCNC(=O)c1nc2ncc(Br)cn2n1,665,0% (inactive),-12.4% (inactive),109%,56.5% (inactive),81.1%,-0.442 (inactive),-7.5e-05 (inactive),0.00578 (inactive),12.8% (inactive),22.4% (inactive)
COc1ccc(N2CCN(Cc3nc(-c4ccc(Cl)cc4Cl)no3)CC2)cc1,596,-0.7% (inactive),4.9% (inactive),106%,-48.8% (inactive),122%,-0.421 (inactive),-7.7e-05 (inactive),0.00526 (inactive),18.6% (inactive),22.1% (inactive)
O=C(CSc1nnc2ncccn12)N1CCCCCC1,673,26.6% (active),8.3% (inactive),106%,-9.5% (inactive),82.7%,-0.475 (inactive),-0.000211 (inactive),0.00529 (inactive),4.98% (inactive),99.3% (active)
OCCNc1nc2ccc(Cl)cc2[nH]1,433,2.6% (inactive),19.6% (inactive),106%,-19% (inactive),110%,-0.365 (inactive),1.9e-05 (inactive),0.00613 (inactive),-12.8% (inactive),-7.02% (inactive)
COc1cccc2cc(C(=O)OC3CCN(C)CC3)c(=O)oc12,532,-6.1% (inactive),38.8% (inactive),77.9%,-56% (inactive),110%,-0.605 (inactive),-2.6e-06 (inactive),0.00643 (inactive),6.92% (inactive),31.8% (inactive)
COC(=O)c1ccccc1NC(=O)c1ccc(COc2ccccc2)o1,845,-8.3% (inactive),6.6% (inactive),113%,-19.3% (inactive),114%,-0.63 (inactive),-3.5e-05 (inactive),0.00572 (inactive),-25.9% (inactive),-60.3% (inactive)
O=C(Nc1ccc2c(c1)OCO2)c1ccc(CN2CCOCC2)cc1,361,-5.1% (inactive),-32% (inactive),110%,-117% (inactive),122%,-0.491 (inactive),-3.3e-05 (inactive),0.00498 (inactive),-25.7% (inactive),-76.1% (inactive)
C=CCN1C(=O)CS/C1=C(\C#N)S(=O)(=O)c1ccc(C)cc1,585,13.3% (inactive),-5.1% (inactive),108%,-75.5% (inactive),104%,-0.481 (inactive),-4.8e-05 (inactive),0.00449 (inactive),20% (inactive),28.5% (inactive)
COc1cccc(-c2cc(C(=O)NCc3ccc(Cl)cc3)no2)c1,475,-3.9% (inactive),-3.3% (inactive),103%,13.3% (inactive),95.6%,-0.474 (inactive),1.7e-05 (inactive),0.00826 (inactive),46% (inactive),-11.6% (inactive)
CCOc1cc(C2CC(=O)N3CN(C4CCCCC4)CSC3=C2C#N)ccc1O (configuration not stated),818,2.3% (inactive),-24.4% (inactive),114%,-31.4% (inactive),110%,-0.607 (inactive),1.8e-05 (inactive),0.00576 (inactive),11.2% (inactive),19.8% (inactive)
COC(=O)c1sc(N)c(C(=O)OC)c1CSc1nc2sc3c(c2c(=O)n1C)CCC3,428,14.1% (inactive),-20% (inactive),104%,2.9% (inactive),111%,-0.524 (inactive),-6.8e-06 (inactive),0.00788 (inactive),-6.85% (inactive),15% (inactive)
CCc1ccc(NC(=O)C2CC(=O)N(C(C)C)C2)cc1 (configuration not stated),346,-6.8% (inactive),23.8% (inactive),92.5%,-6.6% (inactive),75.6%,-0.62 (inactive),2.5e-05 (inactive),0.00536 (inactive),7.09% (inactive),0.245% (inactive)
CCCN(Cc1cc2ccc(C)cc2[nH]c1=O)C(=O)c1cccnc1,779,2.6% (inactive),-34.8% (inactive),104%,-5.8% (inactive),109%,-0.46 (inactive),1.6e-05 (inactive),0.00624 (inactive),11.3% (inactive),27.1% (inactive)
Cc1ccccc1N1OC2C(=O)N(c3ccc(F)cc3)C(=O)C2C1c1ccccn1 (configuration not stated),680,-3.5% (inactive),-5.9% (inactive),96.3%,-36.7% (inactive),152%,-0.607 (inactive),-1.4e-05 (inactive),0.00636 (inactive),10.4% (inactive),21.1% (inactive)
Cc1ccc(C(c2sc3nc(C)nn3c2O)N2CC(C)OC(C)C2)cc1 (configuration not stated),213,-3.9% (inactive),-30.3% (inactive),110%,-23.9% (inactive),108%,-0.44 (inactive),-5.9e-05 (inactive),0.00489 (inactive),16.3% (inactive),29.9% (inactive)
O=S(=O)(c1ccccc1)N(Cc1nc(-c2ccccc2)no1)C1CCCCC1,446,2% (inactive),5.6% (inactive),76.3%,-57.4% (inactive),96.2%,-0.461 (inactive),-1.2e-05 (inactive),0.00919 (inactive),16.6% (inactive),30.8% (inactive)
COC(=O)C(CCCCNC(=O)OCc1ccccc1)NC(=O)CN (configuration not stated) (H-Gly-[ξK](Cbz)-OMe),529,-6.5% (inactive),11.4% (inactive),104%,-14% (inactive),71.3%,-0.623 (inactive),-2.9e-05 (inactive),0.00756 (inactive),4.8% (inactive),6.56% (inactive)
COc1ccccc1-n1c(=O)[nH]c2c(C(N)=O)nc(-c3cccnc3)nc21,679,-5.2% (inactive),-20.4% (inactive),101%,-19.1% (inactive),104%,-0.516 (inactive),-3.5e-06 (inactive),0.00612 (inactive),15.6% (inactive),-10.2% (inactive)
Cc1c(-n2c(CN3C(=O)c4ccccc4C3=O)nc3ccccc3c2=O)c(=O)n(-c2ccccc2)n1C,407,-8.4% (inactive),-10.1% (inactive),115%,77.1% (inactive),95.8%,-0.619 (inactive),1.1e-05 (inactive),0.00583 (inactive),5.03% (inactive),24.9% (inactive)
CSc1nnc(-c2ccc(NC(=O)CCc3ccccc3)cc2)n1C,711,-28.4% (inactive),-1.8% (inactive),100%,-79.2% (inactive),120%,-0.474 (inactive),-3e-05 (inactive),0.00726 (inactive),-3.25% (inactive),15.4% (inactive)
Cc1ccc2c(c1)C1CCCC3C1N2CC(=O)N3Cc1ccccc1 (configuration not stated),331,-7.1% (inactive),-7.3% (inactive),81.8%,-136% (inactive),131%,-0.498 (inactive),-3.8e-05 (inactive),0.00336 (inactive),7.59% (inactive),-11.1% (inactive)
Cn1c(Cc2ccccc2)nnc1SCC(=O)c1ccc(Br)s1,180,0.4% (inactive),16.7% (inactive),94.8%,-8.9% (inactive),98.1%,-0.596 (inactive),-1.4e-05 (inactive),0.00563 (inactive),6.15% (inactive),10.8% (inactive)
O=C1CCNc2cc3ccccc3cc21,356,2.5% (inactive),32.4% (inactive),80.4%,24.1% (inactive),99.3%,-0.472 (inactive),-0.000147 (inactive),0.00661 (inactive),21.5% (inactive),32.3% (inactive)
CCOC(=O)c1ccc(NC(=O)Cn2cc3c(n2)CCC(C)C3)cc1 (configuration not stated),711,-3.7% (inactive),-28.2% (inactive),91.4%,-6% (inactive),101%,-0.485 (inactive),2.3e-05 (inactive),0.00553 (inactive),12.5% (inactive),23.6% (inactive)
CCOC(=O)N1CCN(C(=O)COc2ccc(S(=O)(=O)NC3CCCCC3)cc2C)CC1,536,9.7% (inactive),-14.2% (inactive),105%,-31.8% (inactive),93.5%,-0.644 (inactive),-4.2e-05 (inactive),0.00446 (inactive),3.18% (inactive),-12.8% (inactive)
